This is an account of results in PubChem BioAssay.

Assay [1] can be described thus: HepG2 liver cancer cell viability effects, profiling panel, resazurin fluorescence, 24 h, PK04 Diversity Set (AID 1172). Also: test concentration not given here. Conditions: higher = more signal. In general terms: The colour change of resazurin is a common sign of viable cells or microbes.
Assay [2] is described as follows: basal S. cerevisiae growth modulation, no modifier, primary screen, OD600, strain BY4716, 24 h, basal condition (AID 1173). Conditions: OD600, 24 h, higher = more signal, called active from +8 up or from −8 down.
A short description of assay [3]: MM1S myeloma cell viability, profiling panel, resazurin fluorescence, basal, 24 h, PK04 Diversity Set (AID 1174).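 Also: MM1S multiple myeloma cell line; test concentration not given here.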 To be noted: higher = more signal, called active from +8 up or from −8 down.
The target in assay [4] is Dihydroorotate dehydrogenase (quinone), mitochondrial (Plasmodium falciparum (isolate 3D7)) (UniProt Q08210). Kind of assay: PfDHODH enzyme inhibitors, primary screen, biochemical, C-terminal His tag, absorbance 600 nm (AID 1175).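 Also: recombinant parasite enzyme with a five histidine tag at its C terminus; test concentration not given here.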 To be noted: DCIP absorbance 600 nm, higher = more signal, called active from +8 up or from −8 down.
Chain of Dihydroorotate dehydrogenase (quinone), mitochondrial (Plasmodium falciparum (isolate 3D7)) (Q08210 whole entry, looked up): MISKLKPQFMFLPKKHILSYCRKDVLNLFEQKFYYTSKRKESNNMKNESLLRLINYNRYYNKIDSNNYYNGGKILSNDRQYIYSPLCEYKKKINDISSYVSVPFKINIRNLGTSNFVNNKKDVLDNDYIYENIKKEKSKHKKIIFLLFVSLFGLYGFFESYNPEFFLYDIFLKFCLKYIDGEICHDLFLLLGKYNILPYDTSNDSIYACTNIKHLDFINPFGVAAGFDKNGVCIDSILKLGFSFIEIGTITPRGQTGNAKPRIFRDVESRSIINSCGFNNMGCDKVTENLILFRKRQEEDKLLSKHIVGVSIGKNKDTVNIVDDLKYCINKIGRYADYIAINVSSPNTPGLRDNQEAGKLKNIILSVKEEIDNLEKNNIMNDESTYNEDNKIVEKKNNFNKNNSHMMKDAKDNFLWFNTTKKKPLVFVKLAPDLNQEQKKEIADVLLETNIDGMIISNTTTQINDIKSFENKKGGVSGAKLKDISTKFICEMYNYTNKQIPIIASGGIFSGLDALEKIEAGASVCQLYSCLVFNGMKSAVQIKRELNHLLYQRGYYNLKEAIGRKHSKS
Assay [5] in a line: P. aeruginosa biofilm formation inhibitors, primary screen, strain PAO1, LB-PBS medium, absorbance 600 nm (AID 1176). Also: test concentration not given here. Conditions: P. aeruginosa PAO1 growth/biofilm, A600, 12 h; higher = more signal.
The nature of assay [6]: S. cerevisiae RM11-1a growth modifiers, primary screen, strain RM11-1a, OD600, basal, 24 h (AID 1177).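 Also: cultures grown under basal conditions with no added stressor; test concentration not given here.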 To be noted: OD600, 24 h, higher = more signal, called active from +8 up or from −8 down.
Assay [7] in a line: E. coli acrAB mutant growth effects, primary screen, E. coli filamentation inducers, strain DRC39, OD650, 24 h (AID 1178).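 Also: growth measured as culture turbidity by optical density at 650 nm; test concentration not given here.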 To be noted: higher = more signal, called active from +8 up or from −8 down.
Assay [8] in a line: E. coli acrAB mutant growth effects, primary screen, E. coli filamentation inducers, strain DRC39, OD650, 48 h (AID 1179).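 Also: screen aims at cell division blockers that make cells filament.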 To be noted: E. coli DRC39 delta-acrAB growth, higher = more signal, called active from +8 up or from −8 down.
Assay [9] is described as follows: RPMI8226 myeloma cell viability, profiling panel, resazurin fluorescence, basal, 24 h, PK04 Diversity Set (AID 1180).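 Also: RPMI8826 multiple myeloma cell line at 5000 cells per well; test concentration not given here.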 Conditions: higher = more signal.
The target of assay [10] is E3 ubiquitin-protein ligase XIAP (Homo sapiens) (UniProt P98170). Kind of assay: XIAP binders, primary screen, biophysical, small-molecule microarray, fluorescence 635 nm (AID 1181).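 Also: score merges 667 nm emission and signal to noise over triplicate slides.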 Conditions: small-molecule microarray binding, higher = more signal.
Chain of E3 ubiquitin-protein ligase XIAP (Homo sapiens) (P98170 whole entry, looked up): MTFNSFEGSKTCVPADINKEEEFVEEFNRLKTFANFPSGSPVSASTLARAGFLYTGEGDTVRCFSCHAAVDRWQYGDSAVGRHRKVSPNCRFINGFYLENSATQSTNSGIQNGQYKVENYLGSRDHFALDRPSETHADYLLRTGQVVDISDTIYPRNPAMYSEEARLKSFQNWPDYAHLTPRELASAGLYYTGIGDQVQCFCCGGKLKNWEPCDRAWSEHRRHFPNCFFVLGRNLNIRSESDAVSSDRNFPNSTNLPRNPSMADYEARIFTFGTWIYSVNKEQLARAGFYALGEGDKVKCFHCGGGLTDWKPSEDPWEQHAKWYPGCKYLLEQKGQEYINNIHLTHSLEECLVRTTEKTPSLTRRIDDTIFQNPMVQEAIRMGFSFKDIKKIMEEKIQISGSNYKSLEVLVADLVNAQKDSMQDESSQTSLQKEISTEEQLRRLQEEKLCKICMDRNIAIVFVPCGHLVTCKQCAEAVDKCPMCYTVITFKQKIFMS

The source made the active and inactive calls. Unless noted, no rule for the calls is given here.

On to `C=CCC(OC(C)=O)[C@@H]1[C@@H](N(Cc2ccc(-c3ccccc3)cc2)C(=O)Cc2ccc(F)cc2)c2cc(OCCCO)ccc2N1C(=O)Cc1ccc(OC)cc1` (stereo not given in full), for which the z-score in [1] is -0.939; in assay [2], 0.637 (inactive); in assay [3], 0.0774 (inactive); in assay [5], -0.431 (inactive); in assay [6], 0.313 (inactive); in assay [7], -0.455 (inactive). Also, the figures for the z-score in assay [8] and in assay [9] were -0.14 (inactive) and -0.103, respectively. Also, the composite z-score was -0.433 (inactive) in assay [4] and 0.0757 in assay [10].
As to `CN(C)CCCNC(=O)[C@@]1(C)c2ccccc2C(=O)N(Cc2ccccc2)[C@H]1c1ccc(CO)cc1`, the z-score in [1] is -0.834; in assay [2], 0.384 (inactive); in assay [3] it was 0.367 (inactive); in assay [5], 0.683 (inactive); in assay [6], 0.861 (inactive); in assay [7] it was -0.147 (inactive). Moreover, the z-score is -0.0983 (inactive) in [8] and 0.009 in assay [9]. In addition, the composite z-score in [4] is -0.106 (inactive); in assay [10], 0.0155.
As for `CCOC(=O)c1ccc(NC(=O)O[C@H]2[C@H](OC(=O)Nc3ccc4c(c3)OCO4)[C@H](OC(=O)Nc3ccc4c(c3)OCO4)[C@@H](OC)O[C@@H]2CO)cc1`, the z-score in assay [1] was -1.09; in assay [2] it was 1.12 (inactive); in assay [3], -1.55 (inactive); in [5] it was 0.95 (inactive); in assay [6], 1.57 (inactive); in assay [7] it was 1.11 (inactive). Moreover, the z-score in [8] was 0.311 (inactive); in [9], -1.36. In addition, the composite z-score was -0.57 (inactive) in assay [4] and 0.32 in assay [10].
With `COC(=O)[C@@]1(Cc2ccc(F)cc2)[C@H]2c3cc(C(=O)N4CCCC4)n(CCN4CNCC4=O)c3C[C@H]2CN1C(=O)c1ccccc1`, the z-score in [1] is 0.424; in assay [2], 1.39 (inactive); in assay [3], -0.758 (inactive); in [5], 0.976 (inactive); in assay [6], 0.76 (inactive); in [7], 0.264 (inactive). Also, the z-score is -1.03 (inactive) in assay [8] and -0.628 in [9]. For the same compound, the composite z-score in assay [4] was -0.421 (inactive); in [10] it was 0.253.
With `Cc1cc(C)c(C(O)C2C=CC3C(=O)N(c4ccccc4)C(=O)C3N2Nc2ccc(C(C)C)cc2)c(C)c1` (stereo not given), the z-score was -1.47 in assay [1]; 0.626 (inactive) in assay [2]; -1.8 (inactive) in assay [3]; 1.28 (inactive) in assay [5]; 1.58 (inactive) in assay [6]; -0.841 (inactive) in assay [7]. Moreover, the z-score was -0.876 (inactive) in [8] and -1.08 in assay [9]. The composite z-score is 0.68 (inactive) in assay [4] and -0.387 in assay [10].
As for `CCOC(=O)[C@H]1[C@@H]2C(=O)N3CCC[C@H]3[C@H](O[Si](C(C)C)(C(C)C)C(C)C)[C@H]2C=C2CCN(S(=O)(=O)c3ccc(C)cc3)C[C@H]21`, the z-score in assay [1] is -1.01; in assay [2], 0.212 (inactive); in assay [3], -1.84 (inactive); in [5], 0.318 (inactive); in [6], -0.598 (inactive); in assay [7] it was -0.146 (inactive). Further, the z-score in [8] is -0.641 (inactive); in assay [9], -3.37. Also, the composite z-score in [4] is -0.627 (inactive); in assay [10], -0.148.
As for `CN(C)C(=O)[C@@]1(Cc2ccccc2CN=[N+]=[N-])N=C(c2ccc(OCCCO)cc2)O[C@H]1c1ccccc1CN=[N+]=[N-]`, the z-score was -1.43 in assay [1]; 1.12 (inactive) in assay [2]; -2.15 (inactive) in assay [3]; 1.35 (inactive) in assay [5]; 2.07 (inactive) in [6]; 0.117 (inactive) in assay [7]. Also, the values for the z-score in [8] and in assay [9] were -0.435 (inactive) and -3.29, respectively. For the same compound, the composite z-score is 2.07 (inactive) in [4] and 0.172 in assay [10].
Take `CCOC(=O)C[C@H]1[C@H](OC(=O)c2ccc(C(=O)c3ccccc3)cc2)[C@@H](NC(=O)Cc2ccc(OC)cc2)c2cc(OCCCO)ccc2N1C(=O)c1ccccc1`: the z-score was 0.0566 in assay [1]; 0.29 (inactive) in assay [2]; -0.292 (inactive) in assay [3]; 0.325 (inactive) in assay [5]; -0.193 (inactive) in assay [6]; -0.307 (inactive) in assay [7]. Further, the z-score in [8] is -0.215 (inactive); in assay [9], -0.268. Further, the composite z-score in assay [4] is -0.517 (inactive); in assay [10], 0.169.
Turning to `NC(=O)NCC#Cc1ccc2c(c1)[C@]1(C(=O)N2)[C@H](C(=O)NC[C@H](O)c2ccccc2)[C@H]2C(=O)O[C@H](c3ccccc3)[C@H](c3ccccc3)N2[C@@H]1c1ccc(OCCO)cc1`, the z-score in [1] was 0.815; in assay [2], 1.5 (inactive); in assay [3], 0.449 (inactive); in assay [5], 1.72 (inactive); in assay [6], 2.91 (inactive); in assay [7] it was 0.615 (inactive). The results for the z-score in assay [8] and in assay [9] were 0.541 (inactive) and 1.3, respectively. For the same compound, the composite z-score in [4] was -1.11 (inactive); in assay [10] it was 0.11.
Regarding `COc1ccc([Si](C)(C)[C@@H]2[C@@H](CC(=O)N(CCO)Cc3ccccc3)O[C@]3(C(=O)N(Cc4cccc(N5C(=O)c6cccc7cccc5c67)c4)c4ccccc43)[C@H]2C)cc1`, the z-score was -0.47 in assay [1]; -0.304 (inactive) in [2]; -1.6 (inactive) in assay [3]; 1.25 (inactive) in [5]; 0.323 (inactive) in [6]; 1.75 (inactive) in assay [7]. Further, the z-score in [8] was 1.51 (inactive); in assay [9] it was -1.27. Further, the figures for the composite z-score in assay [4] and in [10] were -1.29 (inactive) and -0.124, respectively.
Consider `Cc1ccc(S[C@]2(C(=O)NCCCN(C)C)CC(=O)N(C3CCCCC3)[C@@H]2c2ccc(CO)cc2)cc1`, for which the z-score in assay [1] is -0.0347; in assay [2] it was 0.0406 (inactive); in assay [3], 0.118 (inactive); in assay [5], 0.236 (inactive); in assay [6] it was 1.21 (inactive); in assay [7] it was 0.425 (inactive). In addition, the z-score is 0.509 (inactive) in [8] and -0.0763 in assay [9]. In addition, the values for the composite z-score in [4] and in assay [10] were 0.193 (inactive) and -0.0374, respectively.
In the case of `C=CCN1Cc2ccccc2[C@H]2OC(c3ccc(OCCCO)cc3)=N[C@@]2(CC=C)C1=O`, the z-score is -0.594 in assay [1]; -0.926 (inactive) in assay [2]; -1.72 (inactive) in assay [3]; 0.507 (inactive) in assay [5]; 1.18 (inactive) in assay [6]; 0.36 (inactive) in assay [7]. For the same compound, the z-score was 1.09 (inactive) in assay [8] and -1.8 in [9]. For the same compound, the composite z-score in assay [4] is -0.116 (inactive); in assay [10], 0.069.
For the compound `O=C1C2C=CC(C(O)c3ccccc3)N(Nc3ccccc3F)C2C(=O)N1c1ccccc1` (stereo not given), the z-score in assay [1] is 0.688; in [2] it was -1.64 (inactive); in assay [3], -1.07 (inactive); in assay [5], 0.629 (inactive); in [6], 0.0428 (inactive); in assay [7] it was -0.737 (inactive). The z-score was 0.206 (inactive) in assay [8] and 0.466 in [9]. Besides, the composite z-score in assay [4] is -0.104 (inactive); in [10], 0.258.
